ChEMBL document CHEMBL4513146, “CO-ADD screening of Karazin Kharkiv National University (Ukraine) compounds”
Potency and affinity values are given separately.

Assays:
[1] = test system: Klebsiella pneumoniae; conditions: Concentration 32 ug.mL-1;; ASSAY_TEST Inhibition of Bacterial Growth; detection method Absorption (OD600); MEDIA CAMHB; plate type 384well; NBS; CORNING #3640; time 18 hr
[2] = test system: Candida albicans; conditions: Concentration 32 ug.mL-1; ASSAY_TEST Inhibition of Fungal Growth; detection method Absorption (OD530)
[3] = test system: Cryptococcus neoformans; conditions: Concentration 32 ug.mL-1; ASSAY_TEST Inhibition of Fungal Growth; detection method Resazurin; Absorption (OD600-OD570); plate type 384well; NBS; CORNING #3640

Question: For `Cc1nnc2c(SCC(=O)Nc3ccc(Br)cc3F)nc3ccccc3n12`, which Inhibition [1] is on record?
Answer: The Inhibition was 10.56%.

Question: What about the Inhibition [2] of the same molecule?
Answer: The Inhibition was 0.1%.

Question: What about the Inhibition [3] of the same molecule?
Answer: Its Inhibition is -6.82%.

Question: `Cc1ccccc1Oc1nccn2c(=O)n(CC(=O)Nc3ccc(Cl)c(Cl)c3)nc12` was tested. Which Inhibition [1] did it give?
Answer: Its Inhibition is 6.86%.

Question: What about the Inhibition [2] of the same molecule?
Answer: Its Inhibition is 2.23%.

Question: And the Inhibition [3]?
Answer: Its Inhibition is -12.87%.

Question: With `CN(Cc1ccccc1)C(=O)CSc1nnc2c3cc(-c4ccccc4)nn3ccn12` as the molecule, how does the Inhibition [1] read?
Answer: The Inhibition was -0.25%.

Question: And the Inhibition [2]?
Answer: The Inhibition was 2.03%.

Question: What about the Inhibition [3] of the same molecule?
Answer: The Inhibition was -6.97%.

Question: Which results are given for `COc1ccc(NC(=O)Cn2nc3cc(C)nc(Nc4ccc(F)cc4)n3c2=O)cc1F`?
Answer: Inhibition [1]: 11.33%; Inhibition [2]: 2.69%; Inhibition [3]: -3.63%

Question: `Cc1cc(C)cc(Nc2nc(C)cc3nn(CC(=O)Nc4ccc(Cl)cc4)c(=O)n23)c1` was tested. Which Inhibition [1] did it give?
Answer: The Inhibition was 13.53%.

Question: And the Inhibition [2]?
Answer: Its Inhibition is 5.41%.

Question: And the Inhibition [3]?
Answer: Its Inhibition is -4.1%.

Question: For `COc1ccc(CNC(=O)Cn2nc3c4cc(-c5ccc(OC)cc5)nn4ccn3c2=O)cc1`, which Inhibition [1] is on record?
Answer: The Inhibition was 9.14%.

Question: And the Inhibition [2]?
Answer: Its Inhibition is -2.24%.

Question: And the Inhibition [3]?
Answer: Its Inhibition is -14.67%.

Question: With `Cc1ccc(NC(=O)Cn2nc3ccc(SC(C)C)nn3c2=O)cc1F` as the molecule, how does the Inhibition [1] read?
Answer: The Inhibition was 6.4%.

Question: And the Inhibition [2]?
Answer: Its Inhibition is 5.51%.

Question: What about the Inhibition [3] of the same molecule?
Answer: The Inhibition was -6.87%.

Question: How did the Inhibition [1] turn out when `Cc1nnc2ccc(S(=O)(=O)N(Cc3ccccc3)c3ccc(Cl)cc3)cn12` was run?
Answer: Its Inhibition is 0.23%.

Question: And the Inhibition [2]?
Answer: Its Inhibition is -0.42%.

Question: What about the Inhibition [3] of the same molecule?
Answer: The Inhibition was -6.05%.

Question: Which Inhibition [1] does the source give for `C=Cc1ccc(CN(c2ccc(F)cc2)S(=O)(=O)c2ccc3nnc(C)n3c2)cc1` here?
Answer: The Inhibition was 5.5%.

Question: What about the Inhibition [2] of the same molecule?
Answer: Its Inhibition is 1.83%.

Question: What about the Inhibition [3] of the same molecule?
Answer: The Inhibition was -7.48%.

Question: What does the source list for `CCCN(C)c1nccn2c(=O)n(CC(=O)Nc3cccc(C(C)=O)c3)nc12`?
Answer: Inhibition [1]: 4.82%; Inhibition [2]: 2.07%; Inhibition [3]: -8.37%

Question: What does the source list for `COc1ccccc1NC(=O)Cn1nc2c(SC3CCCCC3)nccn2c1=O`?
Answer: Inhibition [1]: -0.89%; Inhibition [2]: 12.37%; Inhibition [3]: -26.18%

Question: How did the Inhibition [1] turn out when `Cn1c(=O)c2sccc2n2c(=O)n(Cc3ccc(Cl)cc3)nc12` was run?
Answer: The Inhibition was 4.35%.

Question: What about the Inhibition [2] of the same molecule?
Answer: Its Inhibition is -0.47%.

Question: And the Inhibition [3]?
Answer: Its Inhibition is -19.86%.

Question: `CCc1nnc2c(S(=O)(=O)N(Cc3cc(F)cc(F)c3)c3cccc(F)c3)cccn12` was tested. Which Inhibition [1] did it give?
Answer: The Inhibition was 12.81%.

Question: And the Inhibition [2]?
Answer: The Inhibition was 4.8%.

Question: And the Inhibition [3]?
Answer: The Inhibition was -5.16%.

Question: Which Inhibition [1] does the source give for `CCCN(C)c1nccn2c(=O)n(CC(=O)Nc3ccc(C#N)cc3)nc12` here?
Answer: Its Inhibition is 16.62%.

Question: What about the Inhibition [2] of the same molecule?
Answer: Its Inhibition is 0.92%.

Question: What about the Inhibition [3] of the same molecule?
Answer: Its Inhibition is -9.74%.

Question: `O=C(Cn1nc2c(N3CCN(c4ccccc4)CC3)nccn2c1=O)Nc1ccc2c(c1)OCO2` was tested. Which Inhibition [1] did it give?
Answer: Its Inhibition is 5.9%.

Question: What about the Inhibition [2] of the same molecule?
Answer: The Inhibition was 4.15%.

Question: What about the Inhibition [3] of the same molecule?
Answer: The Inhibition was -7.4%.

Question: Which Inhibition [1] does the source give for `CCOc1ccccc1NC(=O)Cn1nc2c(Sc3cccc(C)c3)nccn2c1=O` here?
Answer: Its Inhibition is 9.01%.

Question: And the Inhibition [2]?
Answer: The Inhibition was 0.35%.

Question: What about the Inhibition [3] of the same molecule?
Answer: Its Inhibition is -13.32%.

Question: What does the source list for `CC1CCN(C(=O)Cn2nc3n(Cc4cccs4)c(=O)c4sccc4n3c2=O)CC1`?
Answer: Inhibition [1]: 0.67%; Inhibition [2]: 6.15%; Inhibition [3]: -10.95%

Question: With `O=C(Cn1nc2ccc(SC3CCCCC3)nn2c1=O)Nc1ccc2c(c1)OCO2` as the molecule, how does the Inhibition [1] read?
Answer: Its Inhibition is -18.44%.

Question: And the Inhibition [2]?
Answer: Its Inhibition is 1.48%.

Question: And the Inhibition [3]?
Answer: Its Inhibition is -3.38%.

Question: With `CCOc1ccc(-n2ccn3c(SCC(=O)c4cccc(OC)c4)nnc3c2=O)cc1` as the molecule, how does the Inhibition [1] read?
Answer: Its Inhibition is 9.6%.

Question: And the Inhibition [2]?
Answer: The Inhibition was 2.55%.

Question: What about the Inhibition [3] of the same molecule?
Answer: The Inhibition was -9.06%.

Question: What does the source list for `Cc1ccc(C(=O)C(C)Sc2nnc3c(=O)n(-c4ccc(F)c(F)c4)ccn23)cc1C` (stereo not drawn)?
Answer: Inhibition [1]: -0.54%; Inhibition [2]: 2.5%; Inhibition [3]: -3.72%

Question: For `COc1ccc(NC(=O)c2ccc3nn(CC(=O)Nc4ccc(C(F)(F)F)cc4)c(=O)n3c2)cc1`, which Inhibition [1] is on record?
Answer: The Inhibition was -7.6%.

Question: And the Inhibition [2]?
Answer: Its Inhibition is 4.22%.

Question: What about the Inhibition [3] of the same molecule?
Answer: Its Inhibition is -2.75%.

Question: `Cc1ccc(-c2cc3c4nnc(SCC(=O)Nc5ccccc5Br)n4ccn3n2)cc1` was tested. Which Inhibition [1] did it give?
Answer: Its Inhibition is 5.31%.

Question: And the Inhibition [2]?
Answer: Its Inhibition is 5.08%.

Question: And the Inhibition [3]?
Answer: The Inhibition was -35.04%.

Question: What does the source list for `Cc1ccc(NC(=O)Cn2nc3c4c5c(sc4ncn3c2=O)CCCC5)c(Cl)c1`?
Answer: Inhibition [1]: 3.19%; Inhibition [2]: 9.32%; Inhibition [3]: -16.36%

Question: How did the Inhibition [1] turn out when `CCc1nnc2c(S(=O)(=O)N(Cc3cccc(C)c3)c3ccc(C(C)C)cc3)cccn12` was run?
Answer: Its Inhibition is 14.47%.

Question: And the Inhibition [2]?
Answer: The Inhibition was 4.99%.

Question: What about the Inhibition [3] of the same molecule?
Answer: The Inhibition was -9.13%.

Question: `Cc1ccc(C)c(NC(=O)Cn2nc3n(C)c(=O)c4c(c(-c5ccccc5)cn4C)n3c2=O)c1` was tested. Which Inhibition [1] did it give?
Answer: Its Inhibition is -7.88%.

Question: And the Inhibition [2]?
Answer: The Inhibition was 1.95%.

Question: And the Inhibition [3]?
Answer: The Inhibition was -9.34%.

Question: Which Inhibition [1] does the source give for `O=C(CSc1nc2ccccc2n2cnnc12)Nc1cccc(Br)c1` here?
Answer: The Inhibition was 2.26%.

Question: And the Inhibition [2]?
Answer: The Inhibition was -0.56%.

Question: And the Inhibition [3]?
Answer: Its Inhibition is -6.2%.

Question: What does the source list for `COC(=O)c1ccccc1NC(=O)Cn1nc2c(Oc3ccccc3)nccn2c1=O`?
Answer: Inhibition [1]: 8.23%; Inhibition [2]: 7%; Inhibition [3]: -9.79%

Question: How did the Inhibition [1] turn out when `CCc1ccc(NC(=O)CSc2nnc3c(=O)n(-c4ccccc4)ccn23)cc1` was run?
Answer: Its Inhibition is 10.7%.

Question: What about the Inhibition [2] of the same molecule?
Answer: The Inhibition was 2.07%.

Question: What about the Inhibition [3] of the same molecule?
Answer: Its Inhibition is -14.31%.

Question: What does the source list for `CCOC(=O)c1cccc(NC(=O)Cn2nc3c4cc(-c5ccc(C)c(C)c5)nn4ccn3c2=O)c1`?
Answer: Inhibition [1]: -4.81%; Inhibition [2]: 21.87%; Inhibition [3]: -17.02%

Question: Which results are given for `Cc1cccc(C)c1NC(=O)CSc1nc2ccccc2n2c(C)nnc12`?
Answer: Inhibition [1]: 9.22%; Inhibition [2]: 0.67%; Inhibition [3]: -4.49%

Question: With `CCOc1ccccc1NC(=O)Cn1nc2c(Oc3cccc(OC)c3)nccn2c1=O` as the molecule, how does the Inhibition [1] read?
Answer: The Inhibition was 8.86%.

Question: What about the Inhibition [2] of the same molecule?
Answer: The Inhibition was 0.7%.

Question: What about the Inhibition [3] of the same molecule?
Answer: The Inhibition was -8.27%.
